Data published in paper PMC4336329 (PLoS ONE, 2015).
Among all 310,000 compounds or so, about 14,000 (4.5%) showed an effect of 50% or more. Effects have a minus sign here. Shown is part of a subset that was picked to be rich in strong results.

What follows are compounds tested against human ether-à-go-go-related gene (hERG) potassium channel (human, UniProt Q12809) (assay: primary screen, population patch clamp on CHO cells stably expressing hERG; higher = less effect of the substance).
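Also: peak tail current of the secondary pulse compared with the same well before compound.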

Sequence of human ether-à-go-go-related gene (hERG) potassium channel (Q12809 whole entry, looked up): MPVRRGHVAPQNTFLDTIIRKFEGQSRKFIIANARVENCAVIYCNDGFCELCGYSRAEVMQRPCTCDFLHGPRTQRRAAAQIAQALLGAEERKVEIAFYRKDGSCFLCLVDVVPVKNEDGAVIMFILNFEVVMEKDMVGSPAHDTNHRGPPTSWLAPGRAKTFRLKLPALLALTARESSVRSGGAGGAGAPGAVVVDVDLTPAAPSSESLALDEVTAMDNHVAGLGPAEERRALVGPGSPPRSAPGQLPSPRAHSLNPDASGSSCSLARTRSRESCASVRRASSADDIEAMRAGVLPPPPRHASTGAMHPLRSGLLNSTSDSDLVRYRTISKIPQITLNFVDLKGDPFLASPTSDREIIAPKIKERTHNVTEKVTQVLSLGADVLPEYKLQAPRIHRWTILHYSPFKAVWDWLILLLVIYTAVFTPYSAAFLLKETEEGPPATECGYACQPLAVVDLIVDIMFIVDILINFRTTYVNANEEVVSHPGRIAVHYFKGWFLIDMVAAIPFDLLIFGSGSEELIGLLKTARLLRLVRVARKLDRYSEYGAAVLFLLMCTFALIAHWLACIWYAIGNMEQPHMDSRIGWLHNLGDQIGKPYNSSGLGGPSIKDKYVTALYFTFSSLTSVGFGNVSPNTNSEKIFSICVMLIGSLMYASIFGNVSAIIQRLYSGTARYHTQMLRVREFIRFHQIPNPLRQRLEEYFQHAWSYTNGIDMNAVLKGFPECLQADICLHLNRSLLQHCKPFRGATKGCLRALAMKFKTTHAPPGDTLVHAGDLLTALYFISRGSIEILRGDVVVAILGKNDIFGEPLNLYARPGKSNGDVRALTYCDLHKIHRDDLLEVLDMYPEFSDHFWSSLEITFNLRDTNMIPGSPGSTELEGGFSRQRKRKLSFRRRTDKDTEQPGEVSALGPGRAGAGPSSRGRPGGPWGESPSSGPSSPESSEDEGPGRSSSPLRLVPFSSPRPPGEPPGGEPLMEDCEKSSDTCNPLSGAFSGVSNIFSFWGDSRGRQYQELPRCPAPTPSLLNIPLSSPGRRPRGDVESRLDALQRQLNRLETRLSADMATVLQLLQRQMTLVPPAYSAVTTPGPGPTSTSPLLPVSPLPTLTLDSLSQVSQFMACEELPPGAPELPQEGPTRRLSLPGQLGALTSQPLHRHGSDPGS

In order of falling “hERG current change (%, negative = inhibition) at 10uM” value:
1. O=c1c2ccccc2nnn1COc1ccc(Cl)cc1Br  22.2%
2. S=c1[nH]nc(COc2ccccc2)n1/N=C/c1cccc(Br)c1  22.2%
3. COc1ccc(S(=O)(=O)N2CCC(Cc3ccccc3)CC2)cc1NC(C)=O  20.5%
4. Nc1nc(-c2ccc3c(c2)NC(=O)CO3)cs1  15.5%
5. O=C(NN1C(=O)/C(=C/C=C/c2ccco2)SC1=S)c1ccncc1  15.3%
6. CCSCCc1nnc(NC(=O)Nc2cccc(C(F)(F)F)c2)s1  15.2%
7. NC(=O)C(F)(F)C12OC3C4C5CC(C6C5C3C61)C42 (stereo not drawn)  15.1%
8. CC(=O)Nc1cccc(NC(=O)CSc2nccn2Cc2ccco2)c1  14%
9. CCOc1ccc(C(=O)NC(C(=O)NCCc2ccc(S(N)(=O)=O)cc2)C(C)C)cc1 (stereo not drawn)  13.4%
10. CC(C)c1ccccc1OCC(=O)N1CCCCCCC1  13%
11. Cn1nnnc1SCC(=O)N1CCN(c2ccccc2)CC1  12.4%
12. CCC(CC)C(=O)NCCc1ccc(F)cc1  12.1%
13. O=C(Nc1nnc(-c2cccs2)o1)c1cccc(F)c1  11.8%
14. Cc1sc2ncnc(SCC(=O)NC(=O)c3cccn3C)c2c1C  10.8%
15. Cc1ccc2c(=O)cc(C(=O)NCCc3ccc(S(N)(=O)=O)cc3)oc2c1  9.13%
16. Cc1ccccc1NC(=O)Cn1nc(C(F)(F)F)cc1C1CC1  8.48%
17. COc1ccc(-n2cnc3cc(NS(=O)(=O)c4ccccc4)ccc32)cc1  7.83%
18. O=C(COc1ccccc1)Nc1nc2cc3c(cc2s1)OCCO3  7.49%
19. CCOc1ccc(C(=O)N[C@H](C(=O)O)C(C)C)cc1  7.22%
20. C/C(=N/NC(N)=S)c1ccccc1[N+](=O)[O-]  7.13%
21. Cc1ccc2nc(NC(=O)C3CCN(S(=O)(=O)c4cnc[nH]4)CC3)sc2c1  6.57%
22. COc1ccccc1-n1c(SCC(=O)Nc2cccc3ccccc23)nc(O)cc1=O  5.56%
23. Cc1noc(C)c1COc1cccc(C(=O)OC(C)C(=O)Nc2c(C)n(C)n(-c3ccccc3)c2=O)c1 (stereo not drawn)  4.8%
24. CCOc1ccc(CCNC(=O)C(O)c2ccccc2)cc1 (stereo not drawn)  4.11%
25. CN1/C(=C/C2CC(=O)NC2=O)C(C)(C)c2ccccc21 (stereo not drawn)  3.26%
26. Cc1cc(C)cc(-n2cnc3cc(C(=O)O)ccc32)c1  2.82%
27. O=C(Nc1nnc(-c2ccccc2)o1)c1cc(-c2cccs2)nc2ccccc12  2.29%
28. CCOC(CNC(=O)c1ccc2c(c1)ncn2-c1ccccc1OC)OCC  2.14%
29. Cc1ccc(OCCCCNC(C)c2ccccc2)c(C)c1 (stereo not drawn)  2.1%
30. CCOC(=O)c1nc(C)n(-c2cc(Cl)ccc2Cl)n1  1.64%
31. CC(=O)OC/C=C(\C)CCC=C(C)C  -0.25%
32. Cc1ccc(C2c3[nH]c4ccccc4c3C[C@H]3C(=O)N(c4ccccc4C(=O)N4CCC[C@@H]4C(=O)O)C(=O)N23)cc1 (stereo partly drawn)  -0.654%
33. COC(=O)C1=C(C)OC(N)=C(C#N)C1c1cc(C)sc1C (stereo not drawn)  -0.682%
34. COCCCNC(=O)c1ccc2c(c1)ncn2-c1ccccc1OC  -1.73%
35. CCOc1ccccc1CN1CCN(CC2CC2)CC1CCO (stereo not drawn)  -2.67%
36. Nc1cc(=O)[nH]c(SCC(=O)N2CCC(Cc3ccccc3)CC2)n1  -2.88%
37. CCN(CC)S(=O)(=O)c1ccc(N2CCOCC2)c(NC(=O)COc2ccccc2C#N)c1  -3.3%
38. COc1ccccc1-n1cnc2cc(NS(=O)(=O)c3ccc(Br)cc3)ccc21  -3.3%
39. Cc1onc(-c2c(Cl)cccc2Cl)c1C(=O)n1nnc2ccccc21  -3.48%
40. CCOCCCNC(=O)c1ccc2c(c1)ncn2-c1ccccc1OC  -4.39%
41. O=C(CNC(=S)N(Cc1ccccc1F)C1CCCCC1)NC1CC1  -4.74%
42. Cc1nc(C)n(CC(O)COc2ccc(C(=O)c3ccccc3)cc2)n1 (stereo not drawn)  -6.4%
43. O=C(CSc1nnc2c(Cl)cc(Cl)cn12)N1CCOCC1  -6.52%
44. O=C(CCOc1ccccc1)OCC(=O)c1cc2ccccc2o1  -10.3%
45. CC1=C(C)CC(C(=O)NCCc2ccccc2)C(C(=O)O)C1 (stereo not drawn)  -10.8%
46. Cc1ccccc1C(=O)NNC(=O)/C=C\C(=O)O  -11.1%
47. COc1ccccc1-n1cnc2cc(C(=O)NCC3CCCO3)ccc21 (stereo not drawn)  -13.7%
48. CCNC(=S)Nc1ccc(Cl)cc1Cl  -14%
49. COc1ccc(-n2cnc3cc(C(=O)N4CCOCC4)ccc32)cc1  -15.6%
50. Cc1ccccc1C(OCCN(C)C)C1CCCCC1.O=C(O)C(=O)O (stereo not drawn)  -16.3%
51. CCCCNC(=O)c1ccc2c(c1)ncn2C1CCCC1  -16.7%
52. COc1cc(C(=O)OCC(=O)N2CCC(Cc3ccccc3)CC2)cc(OC)c1OC  -16.9%
53. COc1ccc(-n2cnc3cc(C(=O)NCC4CCCO4)ccc32)cc1 (stereo not drawn)  -17.9%
54. O=C(CSc1nnc2c(Cl)cc(Cl)cn12)N1CCN(S(=O)(=O)c2ccccc2)CC1  -19.1%
55. O=C1N=C(N2CCc3ccccc3C2)S/C1=C\c1ccc(O)cc1  -20.8%
56. Oc1ccc(CCc2n[nH]c(=S)n2-c2ccc(F)cc2)cc1  -22.2%
57. COC(CNC(=O)c1ccc2c(c1)ncn2-c1cc(C)cc(C)c1)OC  -22.5%
58. CCc1ccc(CN(C)C(C)C(=O)NCc2ccccc2)cc1 (stereo not drawn)  -23.5%
59. COc1ccc(-n2cnc3cc(C(=O)NCCN4CCOCC4)ccc32)cc1  -23.8%
60. N#Cc1cc2c(=O)n3ccccc3nc2n(CCCN2CCOCC2)c1=O  -24.3%
61. Cn1nnnc1SCC(=O)N1CCN(c2cccc(Cl)c2)CC1  -26.8%
62. COc1ccc(CCNC(=O)CCN2C(=O)[C@@H]3Cc4ccccc4CN3C2=O)cc1  -28.3%
63. CSc1ccc(CN(C)C(C)C(=O)NCc2ccccc2)cc1 (stereo not drawn)  -32.8%
64. COC(=O)C1=C(C(=O)OC)[C@@H]2N(C)c3ccc(OC)cc3[C@@]23C[C@@H](C(=O)OC)N(C(=O)NCCBr)C3=N1  -32.9%
65. CN(CC(=O)Nc1ccc(N2CCOCC2)cc1)C(=O)c1cc(F)c(F)cc1Cl  -38.3%
66. CC(C)CCNC(=O)c1ccc2c(c1)ncn2C1CCCCC1  -42.8%
67. CCOCCCNC(=O)c1ccc2c(c1)ncn2-c1ccc(CC)cc1  -43.8%
68. COc1ccc(NC(=S)N2CCC(Cc3ccccc3)CC2)cc1OC  -45.3%
69. COc1cc(C(=S)N2CCC(Cc3ccccc3)CC2)ccc1OCC(N)=O  -46.8%
70. Cn1nnnc1SCC(=O)N1CCN(c2ccc(Cl)cc2)CC1  -51.2%
71. O=C(CSc1nnc2c(Cl)cc(Cl)cn12)N1CCN(c2ccc(F)cc2)CC1  -51.5%
72. CCOc1ccc(CN(C)C(C)C(=O)NCc2ccccc2)cc1 (stereo not drawn)  -54.8%
73. CC(C)CCNC(=O)c1ccc2c(c1)ncn2C1CCCC1  -54.8%
74. CCCNC(=O)c1ccc2c(c1)ncn2-c1cc(C)cc(C)c1  -55.1%
75. COc1ccccc1-n1cnc2cc(NS(=O)(=O)c3ccccc3)ccc21  -57.5%
76. CCCNC(=O)c1ccc2c(c1)ncn2-c1ccccc1OC  -60.3%
77. Cc1cccn2c(=O)c3cc(C#N)c(=O)n(CCCN4CCOCC4)c3nc12  -60.7%
78. CCOc1ccc(C(=O)NC(C(=O)NCCc2ccc(OC(F)F)cc2)C(C)C)cc1 (stereo not drawn)  -62.6%
79. OCCOc1ccc(CN2CCN(CCCc3ccccc3)C(CCO)C2)cc1 (stereo not drawn)  -63.3%
80. CCCCCNC(=O)c1ccc2c(c1)ncn2-c1ccc(OC)cc1  -64%
81. CCOc1ccccc1CN1CCN(CCCc2ccccc2)CC1CCO (stereo not drawn)  -64.9%
82. COc1ccccc1-n1cnc2cc(C(=O)NC3CCCC3)ccc21  -65.5%
83. COc1ccc(-n2cnc3cc(C(=O)NC4CCCC4)ccc32)cc1  -67.9%
84. Cc1ccccc1C(OCCN(C(C)C)C(C)C)c1ccccc1.O=C(O)/C=C\C(=O)O (stereo not drawn)  -68.3%
85. CCOc1ccc(CN(C)C(C)C(=O)NCCc2ccc(F)cc2)cc1 (stereo not drawn)  -71.5%
86. CCOc1ccc(CN2CCN(CCCc3ccccc3)C(CCO)C2)cc1 (stereo not drawn)  -75.5%
87. CCOc1ccc(CN2CCN(CCCc3ccccc3)CC2CCO)cc1 (stereo not drawn)  -76%
88. COc1cc(C(C)=O)ccc1OCCCN1CCC(Cc2ccccc2)CC1.O=C(O)C(=O)O  -77.9%
89. Cc1cccn2c(=O)c3cc(C#N)c(=N)n(CCCN4CCOCC4)c3nc12  -80%
90. COc1cc(C(C)=O)ccc1OCCN1CCC(Cc2ccccc2)CC1.O=C(O)C(=O)O  -91%
